Test results published in PubChem BioAssay (NCATS).
“And” between values parts separate entries of the source, which are not always exact repeats. Identical values can stand only once. Records with an inconclusive call do not appear. The source made the active and inactive calls. Unless noted, the call rests on the fitted dose curve; in most records, active means well fitted curve in the direction sought with a large enough effect; inconclusive means small, poorly fitted or top-dose-only effect, or another doubt; inactive means no such curve, though single readings can be large; an effect the other way counts as inactive or inconclusive.

Assays:
[1] = AP1 Signaling Pathway (AID 357; active means well fitted curve in either direction with a large enough effect, not every such curve was filed as active;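 further: ME-180 reporter cells stimulated with EGF at its EC50 level; on the % scale 0 is the no-effect control and ±100 the full control effect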); conditions: ME-180 AP-1-bla reporter, EGF-induced, beta-lactamase ratio, 5 h
In short: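 Cells are seeded overnight, exposed to compound titrations and an EC50 level of EGF for 5 hours at 37 °C, then loaded with CCF4 dye for 2.5 hours. Beta-lactamase activity under the AP-1 element is read as a blue/green ratio.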

[2] = NFAT Signaling Pathway (AID 444; active means well fitted curve in either direction with a large enough effect, not every such curve was filed as active;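 further: carbachol stimulus at about its EC50 of 1 µM final; on the % scale 0 is the no-effect control and ±100 the full control effect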); conditions: Jurkat NFAT-bla M1, carbachol, beta-lactamase ratio, 5 h
In short: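 Read-out: CCF4 FRET ratio (460 nm/530 nm) after 1 h RT dye loading, used for %activity and AC50 from titration series. Cells: Jurkat NFAT-β-lactamase/M1 line, treated with compound plus 1 uM carbachol for 5 h, 37 °C.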

[3] = Stat Signaling Pathway (AID 446; active means well fitted curve in either direction with a large enough effect, not every such curve was filed as active;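 further: ME-180 cervical cancer cells given 40 pM IL-6 alongside compound; SIE-controlled beta-lactamase reporter measured as 460/530 nm FRET emission ratio; on the % scale 0 is the no-effect control and ±100 the full control effect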); conditions: ME-180 (cervical carcinoma) SIE beta-lactamase reporter, IL-6 stimulated, 5 h
In short: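 Compound effects on IL-6-induced STAT reporter activity were measured in ME-180 cells. After overnight culture, cells were co-treated with 40 pM IL-6 for 5 hrs before beta-lactamase substrate loading at room temperature.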

[4] = target: Mitogen-activated protein kinase 10 (Mus musculus) (UniProt Q61831); assay: JNK3 AlphaScreen Assay (AID 530; active means well fitted curve in either direction with a large enough effect, not every such curve was filed as active;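 further: kinase came from lysate of stimulated human HepG2 cells; signal reports phosphorylation of biotinylated GST-cJun 1-79 at Ser73 with 10 µM ATP; on the % scale 0 is the no-effect control and ±100 the full control effect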); conditions: JNK3 lysate, c-Jun phosphorylation; series mostly up to 57.1 µM
In short: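 qHTS titrations with 15 min compound pre-incubation before adding ATP (10 uM final). Read-out: AlphaScreen of Ser73-phosphorylated biotin-GST-cJun using HepG2 lysate JNK3 activated by IL-1β and TNFα.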

[5] = target: 3',5'-cyclic-AMP phosphodiesterase 4B (Homo sapiens) (UniProt Q07343); assay: qHTS Assay for Inhibitors of PDE-IV (AID 607; active means well fitted activation curve with a large enough effect in the main read-out, with a control signal flat, not every such curve was filed as active; further: % of control where 0% means no effect); conditions: HEK293 ACTOne CNG channel cells, membrane potential fluorescence; series mostly up to 22.9 µM
Sequence of 3',5'-cyclic-AMP phosphodiesterase 4B (Homo sapiens) (Q07343 whole entry, looked up): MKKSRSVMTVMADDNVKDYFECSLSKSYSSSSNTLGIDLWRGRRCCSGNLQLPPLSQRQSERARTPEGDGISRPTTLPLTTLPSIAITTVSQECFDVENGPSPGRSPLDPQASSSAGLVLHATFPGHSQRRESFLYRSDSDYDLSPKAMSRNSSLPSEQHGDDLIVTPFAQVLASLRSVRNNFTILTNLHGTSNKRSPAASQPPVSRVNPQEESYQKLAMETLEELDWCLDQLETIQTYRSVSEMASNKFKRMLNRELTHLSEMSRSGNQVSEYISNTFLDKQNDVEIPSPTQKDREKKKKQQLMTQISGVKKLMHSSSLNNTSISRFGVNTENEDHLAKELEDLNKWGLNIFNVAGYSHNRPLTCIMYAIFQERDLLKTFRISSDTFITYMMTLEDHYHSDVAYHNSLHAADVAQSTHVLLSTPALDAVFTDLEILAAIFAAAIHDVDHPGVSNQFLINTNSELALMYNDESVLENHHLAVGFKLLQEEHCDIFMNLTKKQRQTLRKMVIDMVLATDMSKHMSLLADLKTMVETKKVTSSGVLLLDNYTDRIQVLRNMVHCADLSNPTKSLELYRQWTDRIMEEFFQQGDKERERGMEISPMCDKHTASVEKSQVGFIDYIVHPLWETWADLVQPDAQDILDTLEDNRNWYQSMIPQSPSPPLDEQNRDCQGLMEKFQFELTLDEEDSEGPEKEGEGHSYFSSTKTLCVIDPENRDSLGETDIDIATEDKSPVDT
In short: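 ACTOne HEK293 cells carry a modified cAMP-gated CNG channel and express endogenous PDE4; plated 1000 cells/well, compounds up to 22.9 uM final. Membrane-potential dye fluorescence (ex 535/em 590) was read; parental cells received 10 uM forskolin + 100 uM RO 20-1724.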

[6] = qHTS Assay for Lipid Storage Modulators (AID 1519; calls by dose curve); conditions: Drosophila S3 cells, BODIPY lipid droplet/cell ratio, laser cytometry, cells loaded with oleic acid; for activity change, negative = inhibition: at 25.7 µM (top of the series)
In short: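 Cells seeded at 5,000 per well were treated with compounds over a concentration series and loaded with oleic acid (400 uM, as added). Lipid droplet fluorescence (488 nm excitation, 500-530 nm channel) was read by laser-scanning cytometry and normalized to 20 uM Triacsin C.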

[7] = target: Ubiquitin carboxyl-terminal hydrolase 1 (Homo sapiens) (UniProt O94782); assay: Inhibitors of USP1/UAF1: Pilot qHTS (AID 504865); conditions: purified USP1/UAF1, Ub-rhodamine cleavage fluorescence; series mostly up to 54.9 µM;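 further: rhodamine fluorescence freed from ubiquitin-rhodamine substrate followed over time; top concentration of the series differs between compounds; on the % scale 0 is the no-effect control and ±100 the full control effect; nearly all actives have a fitted effect of over 35% in size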
Sequence of Ubiquitin carboxyl-terminal hydrolase 1 (Homo sapiens) (O94782 whole entry, looked up): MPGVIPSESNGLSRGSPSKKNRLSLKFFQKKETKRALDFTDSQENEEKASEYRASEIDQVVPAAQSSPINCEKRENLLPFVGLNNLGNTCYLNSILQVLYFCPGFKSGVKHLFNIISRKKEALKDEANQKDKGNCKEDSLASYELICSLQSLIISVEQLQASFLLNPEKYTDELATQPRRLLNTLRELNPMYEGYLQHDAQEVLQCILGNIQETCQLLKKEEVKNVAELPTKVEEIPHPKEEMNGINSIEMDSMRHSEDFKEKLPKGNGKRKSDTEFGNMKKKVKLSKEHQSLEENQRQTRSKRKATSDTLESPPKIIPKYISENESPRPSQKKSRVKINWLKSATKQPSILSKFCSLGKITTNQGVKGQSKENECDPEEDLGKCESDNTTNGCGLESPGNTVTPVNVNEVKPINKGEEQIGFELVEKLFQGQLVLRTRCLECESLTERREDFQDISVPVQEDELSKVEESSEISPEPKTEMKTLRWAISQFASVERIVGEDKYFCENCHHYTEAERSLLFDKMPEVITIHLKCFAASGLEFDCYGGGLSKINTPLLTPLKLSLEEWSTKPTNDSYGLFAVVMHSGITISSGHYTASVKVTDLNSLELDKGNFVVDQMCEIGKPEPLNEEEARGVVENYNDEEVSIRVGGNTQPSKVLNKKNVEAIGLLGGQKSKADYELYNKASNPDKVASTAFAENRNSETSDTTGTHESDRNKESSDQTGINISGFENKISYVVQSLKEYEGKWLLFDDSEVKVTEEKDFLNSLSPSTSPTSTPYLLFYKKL
In short: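 Enzyme-free wells gave the negative control, while test wells held 1nM USP1/UAF1 preincubated with compound for 15 min at room temperature. Ub-Rho at 150nM final started the reaction, and fluorescence at 480/540 nm was recorded kinetically.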

[8] = target: Luciferin 4-monooxygenase (Photinus pyralis) (UniProt P08659); assay: Biochemical firefly luciferase enzyme assay for NPC (AID 624030);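 further: purified P. pyralis luciferase at 10 nM with luciferin and ATP substrate; 0% = DMSO and -100% = full luciferase inhibition by PTC124 control; nearly all actives have a fitted effect of over 70% in size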; conditions: purified P. pyralis luciferase, luminescence, 5 min; series mostly up to 58.6 µM
Sequence of Luciferin 4-monooxygenase (Photinus pyralis) (P08659 whole entry, looked up): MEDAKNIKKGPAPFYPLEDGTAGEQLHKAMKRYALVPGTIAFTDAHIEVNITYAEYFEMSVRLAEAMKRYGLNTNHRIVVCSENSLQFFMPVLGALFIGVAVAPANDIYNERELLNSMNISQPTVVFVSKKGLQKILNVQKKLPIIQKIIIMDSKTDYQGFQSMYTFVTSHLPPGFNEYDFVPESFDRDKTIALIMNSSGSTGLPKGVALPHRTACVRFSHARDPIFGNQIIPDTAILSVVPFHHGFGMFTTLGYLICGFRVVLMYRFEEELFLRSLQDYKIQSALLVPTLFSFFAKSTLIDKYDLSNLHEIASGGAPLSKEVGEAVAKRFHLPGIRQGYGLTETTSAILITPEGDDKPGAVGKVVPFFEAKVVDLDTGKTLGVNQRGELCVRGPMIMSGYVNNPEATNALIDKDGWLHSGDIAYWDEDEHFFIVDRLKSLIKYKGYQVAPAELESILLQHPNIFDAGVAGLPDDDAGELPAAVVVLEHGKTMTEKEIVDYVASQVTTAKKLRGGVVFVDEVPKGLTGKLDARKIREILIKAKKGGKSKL
In short: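 Direct inhibition of firefly luciferase enzyme (10 nM final, 50 mM Tris Acetate) assessed by luminescence within 5 minutes. Percent activity scaled between DMSO and PTC124 positive control, with concentration-effect curves classified by fit quality and response.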

[9] = target: Cytochrome P450 1A2 (Homo sapiens) (UniProt P05177); assay: p450-cyp1a2 (AID 410; calls by dose curve; further: potency means the concentration at half of the fitted maximal effect;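 on activity change, negative = inhibition: -100% = full effect of reference inhibitor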); conditions: recombinant CYP1A2, luciferin-ME demethylation, luminescence; series mostly up to 57 µM
Sequence of Cytochrome P450 1A2 (Homo sapiens) (P05177 whole entry, looked up): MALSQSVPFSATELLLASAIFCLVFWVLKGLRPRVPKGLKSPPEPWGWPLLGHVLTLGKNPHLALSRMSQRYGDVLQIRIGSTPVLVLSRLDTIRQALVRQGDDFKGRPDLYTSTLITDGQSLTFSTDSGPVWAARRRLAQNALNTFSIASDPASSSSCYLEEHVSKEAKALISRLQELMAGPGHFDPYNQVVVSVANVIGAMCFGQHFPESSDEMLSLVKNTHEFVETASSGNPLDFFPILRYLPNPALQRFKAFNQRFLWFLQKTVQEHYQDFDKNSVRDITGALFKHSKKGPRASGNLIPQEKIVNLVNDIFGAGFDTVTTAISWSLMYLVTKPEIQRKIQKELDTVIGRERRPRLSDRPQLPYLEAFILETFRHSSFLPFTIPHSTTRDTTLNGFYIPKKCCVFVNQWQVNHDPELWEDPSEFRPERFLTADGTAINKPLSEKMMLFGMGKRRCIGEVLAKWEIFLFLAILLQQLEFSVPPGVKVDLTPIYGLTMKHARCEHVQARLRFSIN
In short: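 O-Demethylation of luciferin 6' methyl ether by human CYP1A2 is monitored as luciferase luminescence. Substrate sits at Km (100uM); enzyme is 20nM. Values are scaled to 57 uM furafylline as maximal inhibition.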

[10] = target: Glucocorticoid receptor (Homo sapiens) (UniProt P04150); assay: GR-GFP Redistribution (AID 450;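 active means compounds whose dose series gives a full or clear partial fitted curve of increased nuclear translocation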; further: potency means the concentration at half of the fitted maximal effect); conditions: U2OS GR-GFP nuclear translocation, laser cytometry, 2 h
Sequence of Glucocorticoid receptor (Homo sapiens) (P04150 whole entry, looked up, the tested form may be a part): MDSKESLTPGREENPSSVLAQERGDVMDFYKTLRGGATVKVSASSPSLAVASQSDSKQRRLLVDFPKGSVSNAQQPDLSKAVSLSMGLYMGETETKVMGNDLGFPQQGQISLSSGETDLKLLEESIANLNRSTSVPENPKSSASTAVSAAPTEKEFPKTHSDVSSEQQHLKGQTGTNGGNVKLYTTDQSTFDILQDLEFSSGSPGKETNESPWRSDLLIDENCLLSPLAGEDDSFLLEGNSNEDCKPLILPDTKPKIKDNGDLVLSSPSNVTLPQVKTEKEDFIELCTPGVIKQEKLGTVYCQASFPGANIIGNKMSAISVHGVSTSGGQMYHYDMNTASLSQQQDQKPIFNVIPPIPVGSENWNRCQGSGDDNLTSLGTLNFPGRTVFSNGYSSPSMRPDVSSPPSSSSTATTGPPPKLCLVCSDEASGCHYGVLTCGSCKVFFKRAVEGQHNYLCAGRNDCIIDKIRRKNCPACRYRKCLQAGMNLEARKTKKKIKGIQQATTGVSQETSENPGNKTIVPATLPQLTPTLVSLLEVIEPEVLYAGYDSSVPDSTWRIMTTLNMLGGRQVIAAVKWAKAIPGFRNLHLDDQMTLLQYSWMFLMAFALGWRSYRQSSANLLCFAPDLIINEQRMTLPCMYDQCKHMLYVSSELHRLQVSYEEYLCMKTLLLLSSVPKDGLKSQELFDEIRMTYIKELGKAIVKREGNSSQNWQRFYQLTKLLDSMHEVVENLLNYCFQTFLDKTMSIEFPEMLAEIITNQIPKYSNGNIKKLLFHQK

[11] = target: Glucocorticoid receptor (Homo sapiens) (UniProt P04150); assay: GR-EFC Redistribution (AID 451; calls by dose curve; further: potency means the concentration at half of the fitted maximal effect); conditions: CHO-K1 GR-EFC translocation, beta-gal luminescence, 2 h
In short: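 Translocation of GR-ED fusion to nuclear EA restores b-gal, read by luminescence after 1 h room-temperature detection. Engineered CHO-K1 biosensor cells, 1,000/well, exposed 2 h at 37 C to titrations up to 46 uM final.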

[12] = qHTS profiling for inhibitors of Plasmodium falciparum proliferation (AID 504749);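 further: 0% = DMSO vehicle and full inhibition = artemisinin control; nearly all actives have a fitted effect of over 60% in size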; conditions: P. falciparum in erythrocytes, SYBR Green DNA, 72 h
In short: (§1)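 SYBR Green fluorescence of parasite DNA, read after lysis and overnight dark incubation, measured growth over 72 h in erythrocyte culture at 0.3% parasitemia and 2.5% hematocrit. Data normalised to DMSO and 0.29 uM artemisinin, with plate-drift correction.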

[13] = system: CP238; assay: as above; conditions: P. falciparum in erythrocytes, SYBR Green DNA, 72 h; series mostly up to 12.8 µM
In short: as §1

[14] = system: CP262; assay: as above; conditions: P. falciparum in erythrocytes, SYBR Green DNA, 72 h; series mostly up to 12.8 µM
In short: as §1

[15] = system: CP325; assay: as above; conditions: P. falciparum in erythrocytes, SYBR Green DNA, 72 h; series mostly up to 12.8 µM
In short: as §1

[16] = system: ECU; assay: as above; conditions: P. falciparum in erythrocytes, SYBR Green DNA, 72 h; series mostly up to 12.8 µM
In short: as §1

[17] = system: FAB9; assay: as above; conditions: P. falciparum in erythrocytes, SYBR Green DNA, 72 h; series mostly up to 12.8 µM
In short: as §1

[18] = system: HB3; assay: as above; conditions: P. falciparum in erythrocytes, SYBR Green DNA, 72 h; series mostly up to 12.8 µM
In short: as §1

[19] = system: JCK; assay: as above; conditions: P. falciparum in erythrocytes, SYBR Green DNA, 72 h; series mostly up to 12.8 µM
In short: as §1

[20] = target: Cytochrome P450 3A4 (Homo sapiens) (UniProt P08684); assay: qHTS Assay for Activators of Cytochrome P450 3A4 (AID 885); conditions: recombinant CYP3A4, Luciferin-PPXE luminescence, 60 min; series mostly up to 57.1 µM; further: nearly all actives have a fitted effect of over 65% in size
Sequence of Cytochrome P450 3A4 (Homo sapiens) (P08684 whole entry, looked up): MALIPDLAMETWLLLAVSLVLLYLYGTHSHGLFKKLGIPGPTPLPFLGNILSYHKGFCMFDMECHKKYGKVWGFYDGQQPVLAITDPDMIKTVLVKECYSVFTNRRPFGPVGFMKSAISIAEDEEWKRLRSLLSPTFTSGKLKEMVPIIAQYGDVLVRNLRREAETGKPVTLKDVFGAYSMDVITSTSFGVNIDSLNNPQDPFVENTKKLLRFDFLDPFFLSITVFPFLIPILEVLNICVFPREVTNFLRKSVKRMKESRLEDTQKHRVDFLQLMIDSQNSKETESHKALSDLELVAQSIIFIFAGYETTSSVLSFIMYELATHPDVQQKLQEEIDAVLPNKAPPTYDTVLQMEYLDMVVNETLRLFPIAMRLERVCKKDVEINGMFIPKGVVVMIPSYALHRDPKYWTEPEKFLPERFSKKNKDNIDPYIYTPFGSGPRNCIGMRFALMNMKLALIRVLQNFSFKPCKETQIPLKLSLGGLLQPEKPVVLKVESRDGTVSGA
In short: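 CYP3A4 activity: Luciferin-PPXE O-dealkylation, 25uM substrate, 200mM KPO4, RT throughout. Read-out is luciferase luminescence; higher values reflect activation.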

[21] = measured here: cell count channel max response
[22] = measured here: lipid channel max response
[23] = at 7.69 µM (top of the series) unless noted
[24] = at 12.8 µM (top of the series), parasite line A
[25] = at 12.8 µM (top of the series), parasite line B

C[C@@H](C(=O)O)c1cccc(C(=O)c2ccccc2)c1
11.1%: max response [6, 21]
10.1%: max response [6, 22]
inactive: activity change, negative = inhibition ([1]; at 17.2 µM (top of the series)) 5.98% | activity change, negative = inhibition ([1]; at 38 µM (top of the series)) 9.29% | activity change, negative = inhibition ([2]; at 17.2 µM (top of the series)) 5.64% | activity change, negative = inhibition ([2]; at 38 µM (top of the series)) 19.5% | activity, negative = inhibition ([3]; at 17.2 µM (top of the series)) 6.92% | activity, negative = inhibition ([3]; at 38 µM (top of the series)) 4.82% | Potency [4] | Potency [5] | activity change, negative = inhibition [6] -0.218% | Potency [7] | outcome [8]

O=C(O)/C=C\c1ccc(O)c(O)c1
inactive: activity change, negative = inhibition ([1]; at 17.2 µM (top of the series)) -12.5% | activity change, negative = inhibition ([1]; at 38 µM (top of the series)) -5.91% | Potency [9] | activity change, negative = inhibition [2, 23] -7.46% [at 38 µM] | activity, negative = inhibition ([3]; at 17.2 µM (top of the series)) 3.52% | activity, negative = inhibition ([3]; at 38 µM (top of the series)) 10.1% | Potency [10] > 46 µM and > 20.6 µM | Potency [11] > 46 µM and > 20.6 µM | Potency [4] | Potency [5] | activity change, negative = inhibition [6] -3.56% | Potency [7]
-1.26%: max response [6, 21]
-2.45%: max response [6, 22]

NS(=O)(=O)c1cc([C@@]2(O)NC(=O)c3ccccc32)ccc1Cl
-12.6%: max response [6, 21]
-14.5%: max response [6, 22]
inactive: activity change, negative = inhibition [1, 23] -7.43% [at 17.2 µM] | Potency [9] | activity change, negative = inhibition [2, 23] -15.2% [at 17.2 µM] | activity, negative = inhibition [3, 23] 1.16% [at 17.2 µM] | Potency [10] > 20.6 µM | Potency [11] > 20.6 µM | Potency [4] | Potency [5] | activity change, negative = inhibition [6] -1.2% | Potency [7] | outcome [8] | activity, negative = inhibition [12, 24] -2.59% | activity, negative = inhibition [12, 25] 2.66% | Potency [13] | Potency [14] | Potency [15] | Potency [16] | Potency [17] | Potency [18] | Potency [19]

CCCN[C@@H](C)C(=O)Nc1c(C)csc1C(=O)OC
-6.57%: max response [6, 21]
active: Potency [9] 12.6 µM
inactive: activity change, negative = inhibition [1, 23] 8.34% [at 17.2 µM] | activity change, negative = inhibition [2, 23] -13.1% [at 17.2 µM] | activity, negative = inhibition [3, 23] -0.411% [at 17.2 µM] | Potency [10] > 20.6 µM | Potency [11] > 20.6 µM | Potency [5] | Potency [20] | activity change, negative = inhibition [6] -2.12% | outcome [8] | activity, negative = inhibition [12, 24] 6.61% | activity, negative = inhibition [12, 25] 16.5% | Potency [13] | Potency [14] | Potency [15] | Potency [16] | Potency [17] | Potency [18] | Potency [19]
-14.2%: max response [6, 22]

NC(N)=NC[C@@H]1COC2(CCCCC2)O1
inactive: activity change, negative = inhibition [1, 23] 13.7% [at 17.2 µM] | Potency [9] | activity change, negative = inhibition [2, 23] 18.5% [at 17.2 µM] | activity, negative = inhibition [3, 23] 6.54% [at 17.2 µM] | Potency [10] > 20.6 µM | Potency [11] > 20.6 µM | Potency [4] | Potency [5] | activity change, negative = inhibition [6] -0.418% | Potency [7] | outcome [8] | activity, negative = inhibition [12, 24] -12.1% | activity, negative = inhibition [12, 25] -13% | Potency [13] | Potency [14] | Potency [15] | Potency [16] | Potency [17] | Potency [18] | Potency [19]
-12.5%: max response [6, 21]
-12.6%: max response [6, 22]

COCCc1ccc(OC[C@H](O)CNC(C)C)cc1
11.2%: max response [6, 22]
inactive: activity change, negative = inhibition ([1]; at 17.2 µM (top of the series)) 15.8% | activity change, negative = inhibition ([1]; at 38 µM (top of the series)) 13.6% | activity change, negative = inhibition ([2]; at 17.2 µM (top of the series)) 1.88% | activity change, negative = inhibition ([2]; at 38 µM (top of the series)) -1.17% | activity, negative = inhibition ([3]; at 17.2 µM (top of the series)) -1.97% | activity, negative = inhibition ([3]; at 38 µM (top of the series)) 13.4% | Potency [10] > 46 µM and > 20.6 µM | Potency [11] > 46 µM and > 20.6 µM | Potency [4] | Potency [5] | activity change, negative = inhibition [6] 1.2% | Potency [7] | outcome [8] | activity, negative = inhibition ([12]; at 28.7 µM (top of the series), parasite line A) 13.1% | activity, negative = inhibition ([12]; at 28.7 µM (top of the series), parasite line B) 3.39% | Potency [13] | Potency [14] | Potency [15] | Potency [16] | Potency [17] | Potency [18] | Potency [19]
10.9%: max response [6, 21]

CCC[C@H]1C(=O)N2C(N(C)C)=Nc3ccc(C)cc3N2C1=O
active: Potency [9] 1.58 µM
-12%: max response [6, 22]
-10.8%: max response [6, 21]
inactive: activity change, negative = inhibition [1, 23] 1.43% [at 17.2 µM] | activity change, negative = inhibition [2, 23] -21% [at 17.2 µM] | activity, negative = inhibition [3, 23] -9.03% [at 17.2 µM] | Potency [10] > 20.6 µM | Potency [11] > 20.6 µM | Potency [4] | Potency [5] | activity change, negative = inhibition [6] -3.21% | outcome [8] | activity, negative = inhibition [12, 24] 12.2% | activity, negative = inhibition [12, 25] -0.686% | Potency [13] | Potency [14] | Potency [15] | Potency [16] | Potency [17] | Potency [18] | Potency [19]

COc1ccccc1OC[C@H](O)COC(N)=O
2.55%: max response [6, 22]
active: Potency [9] 10 µM
inactive: activity change, negative = inhibition [1, 23] -6.22% [at 17.2 µM] | activity change, negative = inhibition [2, 23] -5.33% [at 17.2 µM] | activity, negative = inhibition [3, 23] 10.4% [at 17.2 µM] | Potency [10] > 20.6 µM | Potency [11] > 20.6 µM | Potency [4] | Potency [5] | activity change, negative = inhibition [6] 1.49% | Potency [7] | outcome [8] | activity, negative = inhibition [12, 24] 3.95% | activity, negative = inhibition [12, 25] 18.1% | Potency [13] | Potency [14] | Potency [15] | Potency [16] | Potency [17] | Potency [18] | Potency [19]
-1.12%: max response [6, 21]
